# Only some compounds are listed: those with a hit (about 3.6% of all), similar ones and a draw of the others.
# FAS-TE inh – FAS thioesterase domain inhibitors, primary screen, biochemical, fluorescence intensity, uHTS; inhibition, % at 15 µM; 360,000 compounds, 0.67% hits; recombinant FAS-TE, OMFH fluorogenic substrate, fluorescence endpoint; Fatty acid synthase (Homo sapiens), P49327;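 active means compounds whose normalised, plate-corrected inhibition of enzyme fluorescence in the single-dose primary screen is 50% or more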;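 further: 0% = DMSO with enzyme and 100% = substrate without enzyme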
# CRFR2-BP antag – antagonists of CRF-BP/CRF-R2 complex, primary screen, cell-based, HEK293, calcium dye fluorescence, uHTS; CRF-induced calcium fluorescence; inhibition, % at 11.8 µM; 350,000 compounds, 0.59% hits; AID 588475, 2011;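 active means inhibition of the ligand-induced calcium signal above about 50% at the single tested concentration, limit read from the data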
# Myeloid diff MLP – induction of myeloid progenitor differentiation, primary screen, cell-based, flow cytometry, MLPCN library. ER-HoxA9 myeloid progenitors, lysozyme-GFP differentiation. calls only at 10 µM. 360,000 compounds, 1% hits. AID 624256, 2012;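 active means normalized GFP-positive differentiation at or above the plate's own cutoff, the solvent-only control mean plus 3 SD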;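 further: cells exposed to compound for four days before flow analysis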
# NRP1-CendR mod – modulators of CendR peptide binding to NRP-1, primary screen, biochemical, fluorescence polarization, uHTS; Neuropilin-1 (Homo sapiens), O14786; FAM-RPARPAR peptide binding to NRP-1; inhibition, % at 25 µM; 360,000 compounds, 0.85% hits; AID 602438, 2012;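 active means inhibition or corrected inhibition above about 18%, plus a signal ratio from 0.5 to 1.5, limit read from the data, passing the limit was not always enough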
# NadD inh – inhibitors of S. aureus NadD, primary screen, biochemical, colorimetric, uHTS; Nicotinate-nucleotide adenylyltransferase NadD (Staphylococcus aureus N315); inhibition, % at 20 µM; purified NadD enzyme, colorimetric absorbance read-out; 360,000 compounds, 0.78% hits; in the data active means inhibition above about 26%
# Myeloid diff CP1 – inducers of myeloid progenitor differentiation, confirmation, cell-based, GFP/Mac1 flow cytometry, cherry pick 01; calls only; shares compounds with Myeloid diff MLP; AID 651706, 2012; 2,300 compounds, 2% hits; ER-HoxA9 myeloid progenitors, GFP/Mac1 double-positive flow;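 active means share of green or green-and-red cells above 9 and 9% in run 1 or 4 and 3% in run 2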
# GFP autofluor – flagged as fluorescent in myeloid differentiation counter-screen; shares compounds with Myeloid diff MLP; ER-HoxA9 myeloid progenitors, no estrogen, GFP autofluorescence flow cytometry; vehicle wells 0%, positive control 100%; fluorescence response, % (concentration not given with the values); 2,300 compounds, 7.4% hits; AID 651707;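 active means over 5% cells positive for green fluorescent reporter, or over 2% positive for both it and APC stain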;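 further: range taken on the double positive population between DMSO and positive control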
# The depositor's hits bear a star; i = inactive; / = not tested or not shown; + = active, no number.
SMILES,FAS-TE inh,CRFR2-BP antag,Myeloid diff MLP,NRP1-CendR mod,NadD inh,Myeloid diff CP1,GFP autofluor
Cc1cccc(CNc2ncnc3ccc(-c4cccnc4)cc23)c1,3,-6,+,-4,5,i,0
CNc1ccc(C(O)(C(F)(F)F)C(F)(F)F)cc1C(O)(C(F)(F)F)C(F)(F)F,9,-19,+,11,-1,i,1
COC(=O)c1cc2c(=O)c3ccccc3oc2nc1/C=C/N(C)C,-154,-173,+,141,-9,+,1
CCn1cc(S(=O)(=O)c2ccc(Cl)cc2)c(=O)c2cc(OC)ccc21,28,-7,i,1,1,/,/
COc1cccc(/C(O)=C/c2nc3ccc(C(=O)NCCc4ccc(Cl)cc4)cc3[nH]c2=O)c1,-28,-244,+,6,23,i,0
COc1ccccc1C1N(c2ccc(Cl)cc2)C(=O)C2CCCN21 (stereo not given),-10,-4,+,-31,1,+,0
O=C(O)c1ccc(OCC(F)(F)F)nc1,-3,10,i,1,6,/,/
COc1ccc(-c2csc(NC3CCCCC3)n2)c(OC)c1,-4,-2,+,-17,1,i,0
O=C(COC(=O)Cc1ccc(Cl)cc1Cl)Nc1ccccc1OC(F)F,-5,0,i,-2,-1,/,/
C[C@@H]1CC=C[C@H]2[C@H]1C(=O)N(Cc1ccccc1)[C@H]2c1ccc(-c2ccc(F)cc2)cc1F,28,-11,i,9,-2,i,0
CC(=O)Nc1ccc(S(=O)(=O)NC2(C(F)(F)F)N=C(c3ccccc3)NC2=O)cc1 (stereo not given),-10,8,i,8,-2,i,0
COC(=O)C1=CN(c2cccc(OCc3ccccc3)c2)C(N)=C(C#N)C1c1ccc(-c2ccccc2)cc1 (stereo not given),/,/,i,1,/,/,/
Cc1ccc2nc(NC(=O)CSCC(=O)OCC(=O)c3ccccc3)sc2c1,4,-41,+,-7,-3,i,0
O=C(NC(=S)N1CCN(c2ccc(F)cc2)CC1)C12CC3CC(CC(C3)C1)C2,7,-81,i,-2,5,/,/
O=C(CN1C(=O)S/C(=C\c2ccccc2)C1=O)NCCCn1ccnc1,-4,15,i,11,6,/,/
COc1ccccc1CCC(=O)N(C)C1CCCN(Cc2ccccc2F)C1 (stereo not given),-1,-13,i,-2,-2,/,/
Cn1c(=O)c2ccccc2n(Cc2ccccc2Cl)c1=O,6,37,i,-10,-3,i,0
O=C(O)Cc1ccc(NC(=S)Nc2ccc(Br)cc2Cl)cc1,-4,15,i,5,0,/,/
C[C@@H]1CCCCO[C@@H](CN(C)C(=O)c2ccncc2)[C@@H](C)CN([C@H](C)CO)C(=O)c2cc(NC(=O)Cc3ccccc3)ccc2O1,-8,-6,i,9,0,/,/
COc1ccc(OCC(=O)OCCN2C(=O)c3ccccc3C2=O)cc1,-1,6,+,-2,4,i,0
CCOC(=O)c1c(C)oc2ccc(NS(=O)(=O)c3cccs3)cc12,9,-23,/,-5,-7,i,0
c1ccc(CCc2cc3ccccc3[nH]2)cc1,24,1,i,2,-3,/,/
CCCC[n+]1ccn(-c2nc3c([N+](=O)[O-])cccc3n2C)c1,3,18,i,5,11,/,/
CCOC(=O)C1=C(CN2c3ccccc3CC2C)NC(=O)NC1c1ccccc1 (stereo not given),4,-41,+,11,18,i,1
C1CCC2(CC1)C1=C(CCCC1)Nc1nnnn12,-1,-2,+,0,6,i,0
SMILES,FAS-TE inh,CRFR2-BP antag,Myeloid diff MLP,NRP1-CendR mod,NadD inh,Myeloid diff CP1,GFP autofluor
CN=C(NC)SC1CC(=O)N(c2ccccc2)C1=O (stereo not given),-4,-16,i,13,1,i,0
Oc1ccc(C2Nc3cccc4cccc(c34)N2)c(O)c1,17,4,i,6,22,/,/
COc1cccc(NC(=O)C2CC(=O)N(C)C(=Nc3cccc(F)c3)S2)c1 (stereo not given),14,3,i,7,-4,i,0
CC(C)C[C@@H](CN1CCC[C@@H]1CN1C(=S)NC[C@@H]1Cc1ccccc1)N1C[C@H](Cc2ccc(O)cc2)N(CC2CCCCCC2)C1=S,-63,/,i,12,22,/,/
CCSCCC(NC1=CC(=O)CC(C)(C)C1)C(=O)O (stereo not given),-4,10,+,2,-3,i,0
CC(C)C(=O)N(Nc1nc2ccccc2s1)C(=O)C(C)C,-6,20,+,11,-3,i,0
CC(=O)O[C@@H](C[C@@H](C)C1=C2C[C@H](O)C3[C@@]4(C)CCC(=O)C(C)(C)C4CC[C@]3(C)[C@@]2(C)CC1)[C@H]1OC1(C)C (stereo not given in full),22,-24,i,-1,-4,/,/
CCc1ccc(NC(=O)CCC(=O)c2ccccc2)cc1,2,4,i,2,-1,/,/
COC(=O)c1c(NS(=O)(=O)Cc2ccccc2)sc2c1CCCC2,4,6,i,-1,-4,/,/
CCN1C(=O)[C@H]2[C@H]3CN=C(SCc4ccccc4)N3[C@@](Cc3ccccc3)(C(=O)OC)[C@H]2C1=O,12,-6,i,-4,1,i,1
C[C@@H]1CN([C@@H](C)CO)C(=O)CCCn2nncc2CO[C@@H]1CN(C)C(=O)Nc1cccc(Oc2ccccn2)c1,-7,3,i,-2,5,i,0
CN(C)c1ccc(NC(=O)CN2CCC(O)(c3ccccc3)CC2)cc1,-2,-9,i,-13,-5,i,0
S=c1[nH]ncn1/N=C/c1ccco1,-8,3,i,10,6,/,/
COc1ccc(C2SCC(=O)N2c2c(C)n(C)n(-c3ccccc3)c2=O)cc1OC (stereo not given),-21,12,+,1,-1,i,0
CCOc1ccc(C(=O)N2CCC(C(=O)c3ccc4c(c3)OCCO4)CC2)cc1,-5,23,i,0,3,i,0
COCOCCn1cc(CN2CCS(=O)(=O)N(Cc3ccc(-c4ccc(Cl)cc4)cc3)C(CC(C)C)C2=O)nn1 (stereo not given),10,-5,+,1,5,i,0
COc1ccc(C(=O)Nc2cccc(N(C)S(C)(=O)=O)c2)cc1OC,-9,-4,i,0,-1,i,0
COc1ccccc1-c1ccc(SCc2ccc(F)cc2)nn1,14,36,+,3,-3,i,1
CC1(C(=O)NS(=O)(=O)c2cccs2)CCN1C(=O)CCc1ccc(Cl)cc1Cl (stereo not given),-5,/,i,-6,-7,/,/

# Assay outcomes as filed in PubChem BioAssay.
